Test results published in PubChem BioAssay (NCATS).
Inconclusive results are not listed. Activity calls are given as the source filed them. Unless noted, calls follow the shape of the dose curve; as a rule, active = well fitted curve in the direction sought with a large enough effect; inconclusive = small, poorly fitted or top-dose-only effect, or another doubt; inactive = no such curve, though single readings can be large; an effect the other way counts as inactive or inconclusive.

Key:
[1] = target: Flap endonuclease 1 (Homo sapiens) (UniProt P39748); test: qHTS Validation Assay for the Inhibitors of Human Flap endonuclease 1 (FEN1) (AID 488816); also: % is scaled to controls: 0 for no effect and ±100 for the full control effect
Flap endonuclease 1 (Homo sapiens), sequence (P39748 whole entry, looked up): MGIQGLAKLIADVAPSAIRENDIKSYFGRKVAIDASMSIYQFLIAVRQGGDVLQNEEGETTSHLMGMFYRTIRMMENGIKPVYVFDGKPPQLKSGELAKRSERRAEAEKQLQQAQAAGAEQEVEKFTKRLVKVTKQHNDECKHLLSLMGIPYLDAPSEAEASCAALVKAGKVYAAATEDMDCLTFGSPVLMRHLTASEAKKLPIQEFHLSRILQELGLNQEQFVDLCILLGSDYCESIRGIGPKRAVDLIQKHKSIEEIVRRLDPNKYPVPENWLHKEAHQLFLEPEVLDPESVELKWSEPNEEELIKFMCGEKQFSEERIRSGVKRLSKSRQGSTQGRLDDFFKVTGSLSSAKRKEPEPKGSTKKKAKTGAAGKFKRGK
Procedure, shortened: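 Enzyme reagent 10 nM; cpds pinned; 15 min RT preinc.; substrate 50 nM final; reads t=0 and 15 min; no-enzyme buffer wells as neg. control; normalized data, 4-parameter Hill fit.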

[2] = Inducers of the Endoplasmic Reticulum Stress Response (ERSR) in human glioma: Validation (AID 504836); also: 0% is about no effect
Procedure, shortened: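 Stably transfected U87-MG glioma cells carrying a GRP78-based luciferase sensor; 16 h compound incubation. Luminescence end-point read 10 min after Bright-Glo addition at room temperature.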

[3] = qHTS profiling of the MIPE4 collection as inhibitors of Plasmodium falciparum (DD2) proliferation (AID 743345; call rule not given here); conditions: P. falciparum Dd2 in erythrocytes, SYBR Green DNA, 72 h; at 28.5 µM (top of the series) unless noted
Procedure, shortened: (§1)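 Parasite DNA was quantified by SYBR Green I fluorescence (ex 485, em 535 nm) after overnight lysis in saponin/Triton buffer at room temperature. Cultures at 0.3% parasitemia and 2.5% hematocrit were first exposed to compound for 72 h at 37 C; signals were normalised to artemisinin (0.29 uM) and vehicle wells.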

[4] = qHTS profiling of the MIPE4 collection as inhibitors of Plasmodium falciparum (DD2) proliferation (Rep 2) (AID 743346; call rule not given here); conditions: P. falciparum Dd2 in erythrocytes, SYBR Green DNA, 72 h; at 28.5 µM (top of the series) unless noted
Procedure, shortened: as §1

[5] = qHTS profiling of the MIPE4 collection as inhibitors of Plasmodium falciparum (HB3) proliferation (AID 743347; call rule not given here;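 also: plate controls were DMSO vehicle wells for no effect and artemisinin wells for full effect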); conditions: P. falciparum HB3 in erythrocytes, SYBR Green DNA, 72 h; at 28.5 µM (top of the series) unless noted
Procedure, shortened: as §1

[6] = qHTS for Inhibitors of the Functional Ribonucleoprotein Complex (vRNP) of Lassa (LASV) Arenavirus: LASV Primary Screen - GLuc reporter signal (AID 1347082; calls by dose curve; tested in HEK293 reporter line; also: % is scaled to controls: 0 for no effect and ±100 for the full control effect; nearly all actives have a fitted effect of over 60% in size)
[7] = qHTS for Inhibitors of the Functional Ribonucleoprotein Complex (vRNP) of Lassa (LASV) Arenavirus: Viability assay - alamar blue signal for LASV Primary Screen (AID 1347083; calls by dose curve; tested in HEK293 reporter line; also: % is scaled to controls: 0 for no effect and ±100 for the full control effect; nearly all actives have a fitted effect of over 80% in size)
[8] = qHTS for Inhibitors of the Functional Ribonucleoprotein Complex (vRNP) of Lymphocytic Choriomeningitis Arenaviruses (LCMV): Viability assay - alamar blue signal for LCMV Primary Screen (AID 1347085; calls by dose curve; tested in HEK293 reporter line; also: % is scaled to controls: 0 for no effect and ±100 for the full control effect; nearly all actives have a fitted effect of over 80% in size)
[9] = target: Nucleoprotein (Lymphocytic choriomeningitis virus (strain Armstrong)) (UniProt P09992); test: qHTS for Inhibitors of the Functional Ribonucleoprotein Complex (vRNP) of Lymphocytic Choriomeningitis Arenaviruses (LCMV): LCMV Primary Screen - GLuc reporter signal (AID 1347086; calls by dose curve; also: % is scaled to controls: 0 for no effect and ±100 for the full control effect; nearly all actives have a fitted effect of over 70% in size)
Nucleoprotein (Lymphocytic choriomeningitis virus (strain Armstrong)), sequence (P09992 whole entry, looked up): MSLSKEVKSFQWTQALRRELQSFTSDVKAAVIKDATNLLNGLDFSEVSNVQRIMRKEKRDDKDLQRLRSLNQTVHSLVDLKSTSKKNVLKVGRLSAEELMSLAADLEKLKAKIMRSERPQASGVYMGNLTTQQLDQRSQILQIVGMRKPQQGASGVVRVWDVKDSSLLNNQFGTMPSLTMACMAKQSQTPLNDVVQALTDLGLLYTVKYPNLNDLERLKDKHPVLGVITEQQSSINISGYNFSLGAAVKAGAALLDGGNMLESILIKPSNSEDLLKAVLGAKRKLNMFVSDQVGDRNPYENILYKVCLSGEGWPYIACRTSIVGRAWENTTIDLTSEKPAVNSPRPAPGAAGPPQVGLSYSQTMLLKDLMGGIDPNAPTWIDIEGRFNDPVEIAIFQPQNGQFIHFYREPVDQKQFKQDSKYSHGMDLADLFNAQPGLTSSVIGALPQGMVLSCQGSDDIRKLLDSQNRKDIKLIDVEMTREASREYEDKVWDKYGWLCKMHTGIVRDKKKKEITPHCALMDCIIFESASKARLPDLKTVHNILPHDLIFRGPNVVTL

[10] = target: Alpha-galactosidase (Coffea arabica) (UniProt Q42656); test: Counterscreen for Glucocerebrosidase Inhibitors: qHTS Assay for Coffee Bean alpha-Galactosidase at pH 4.5 (AID 957);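 also: plate controls were enzyme alone for no effect and no enzyme for full effect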
Alpha-galactosidase (Coffea arabica), sequence (Q42656 whole entry, looked up): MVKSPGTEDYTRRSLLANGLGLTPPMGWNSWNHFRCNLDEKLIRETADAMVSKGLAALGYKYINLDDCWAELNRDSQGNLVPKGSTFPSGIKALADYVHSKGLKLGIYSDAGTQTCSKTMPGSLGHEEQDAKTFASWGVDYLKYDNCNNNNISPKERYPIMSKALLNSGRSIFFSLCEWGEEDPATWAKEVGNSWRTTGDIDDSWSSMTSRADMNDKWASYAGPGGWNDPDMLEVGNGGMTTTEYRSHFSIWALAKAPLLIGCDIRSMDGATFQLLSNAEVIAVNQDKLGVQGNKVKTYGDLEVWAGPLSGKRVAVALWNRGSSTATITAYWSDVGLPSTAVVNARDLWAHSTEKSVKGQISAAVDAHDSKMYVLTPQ
Procedure, shortened: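 Quantitative HTS of compounds (0.7 nM to 77 uM) against coffee bean alpha-galactosidase at pH 4.5, measuring 4-methylumbelliferone fluorescence released from 80 uM substrate.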

[11] = target: Alpha-galactosidase (Coffea arabica) (UniProt Q42656); test: Counterscreen for Glucocerebrosidase Inhibitors: qHTS Assay for Coffee Bean alpha-Galactosidase at pH 5.9 (AID 998);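 also: plate controls were uninhibited enzyme for no effect and no-enzyme basal signal for full effect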
Procedure, shortened: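 Enzyme 2 nM + cpd (0.7 nM–77 uM titration) + 4-MU-alpha-Gal 80 uM, pH 5.9 citrate/Tween-20, RT 20 min, NaOH/glycine stop pH 10, fluor 365/440. Normalized to no-enzyme and full-activity controls; Hill-fit AC50.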

[12] = Validation screen for inhibitors of Lassa infection (AID 463096; calls by dose curve; also: % is scaled to controls: 0 for no effect and ±100 for the full control effect)
[13] = target: Cytochrome P450 3A4 (Homo sapiens) (UniProt P08684); test: qHTS Assay for Inhibitors and Substrates of Cytochrome P450 3A4 (AID 884); also: % is scaled to controls: 0 for no effect and ±100 for the full control effect; nearly all actives have a fitted effect of over 50% in size
Procedure, shortened: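 Luminescent readout of luciferin produced by CYP3A4 (20 nM) dealkylation of Luciferin-PPXE, 25 uM (its KM). NADPH-driven reaction ran 60 min at RT after 10 min compound preincubation; data scaled to 57 uM ketoconazole as 100% inhibition.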

[14] = target: Arylsulfatase A (Homo sapiens) (UniProt P15289); test: qHTS screen for enhancers of Arylsulfatase A (ASA1): LOPAC Validation Assay (AID 720538); also: potency is read from the fitted curve at half-maximal effect
Arylsulfatase A (Homo sapiens), sequence (P15289 whole entry, looked up): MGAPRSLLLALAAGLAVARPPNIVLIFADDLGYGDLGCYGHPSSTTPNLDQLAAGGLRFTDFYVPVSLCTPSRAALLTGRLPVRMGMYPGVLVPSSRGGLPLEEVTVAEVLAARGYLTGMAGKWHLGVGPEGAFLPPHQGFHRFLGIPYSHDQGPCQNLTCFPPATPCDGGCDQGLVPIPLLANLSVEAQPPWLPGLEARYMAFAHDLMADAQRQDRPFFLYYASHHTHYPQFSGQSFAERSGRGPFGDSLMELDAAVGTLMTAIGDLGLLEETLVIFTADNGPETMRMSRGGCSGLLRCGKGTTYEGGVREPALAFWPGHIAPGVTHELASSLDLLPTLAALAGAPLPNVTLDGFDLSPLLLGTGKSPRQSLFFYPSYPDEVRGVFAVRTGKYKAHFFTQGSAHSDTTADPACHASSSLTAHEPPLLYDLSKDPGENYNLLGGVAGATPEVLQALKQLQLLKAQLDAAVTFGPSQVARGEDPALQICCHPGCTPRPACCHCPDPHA
Procedure, shortened: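 Enhancer assay in patient-derived MLD fibroblasts carrying ASA-I179S: 48 h compound exposure at 37 C, then 14 h room-temperature pNCS turnover (0.5 mM final) in lysis buffer. Read by fluorescence at 525/598 nm after NaOH stop.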

[15] = target: Bile acid receptor (Homo sapiens) (UniProt Q96RI1); test: qHTS assay for small molecule agonists of farnesoid X receptor signaling (AID 588527; calls by dose curve;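 also: 0% = vehicle basal and 100% = reference agonist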); conditions: HEK293T FXR-UAS-bla, beta-lactamase ratio, 16 h; activation: stronger effect = higher value
Procedure, shortened: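 FXR-UAS-bla HEK293T, 10% dialyzed FBS; cpds up to 92 uM titration, 16 h 37 C; CCF4 dye 2 h RT; fluorescence. Normalized to chenodeoxycholic acid 100 uM (100%) and DMSO (0%); Hill fit gives EC50, efficacy.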

[16] = target: Ubiquitin carboxyl-terminal hydrolase 2 (Homo sapiens) (UniProt O75604); test: qHTS Validation Assay for Inhibitors of Ubiquitin-specific Protease USP2a Using CHOP2 as the Reporter (AID 463106); also: potency is read from the fitted curve at half-maximal effect
Ubiquitin carboxyl-terminal hydrolase 2 (Homo sapiens), sequence (O75604 whole entry, looked up): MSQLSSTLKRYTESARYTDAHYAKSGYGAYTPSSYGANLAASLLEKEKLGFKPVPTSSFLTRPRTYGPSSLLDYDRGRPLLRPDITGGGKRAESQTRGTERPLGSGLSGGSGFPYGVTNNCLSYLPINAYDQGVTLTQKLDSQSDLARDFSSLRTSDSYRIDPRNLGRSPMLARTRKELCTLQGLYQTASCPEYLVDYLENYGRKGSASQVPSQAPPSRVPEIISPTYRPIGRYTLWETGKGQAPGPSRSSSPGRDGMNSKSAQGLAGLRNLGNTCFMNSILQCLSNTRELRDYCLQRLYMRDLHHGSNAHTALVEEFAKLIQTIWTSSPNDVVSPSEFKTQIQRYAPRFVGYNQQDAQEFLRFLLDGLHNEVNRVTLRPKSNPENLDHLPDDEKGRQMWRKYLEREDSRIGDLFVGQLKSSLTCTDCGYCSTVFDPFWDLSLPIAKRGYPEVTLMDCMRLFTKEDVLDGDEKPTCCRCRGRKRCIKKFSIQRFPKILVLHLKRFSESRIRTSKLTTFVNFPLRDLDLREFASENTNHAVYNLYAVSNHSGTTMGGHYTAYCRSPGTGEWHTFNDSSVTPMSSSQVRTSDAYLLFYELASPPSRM
Procedure, shortened: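 Fluorescence read-out at Ex 485nm/Em 531nm after 60min RT, following addition of 25nM Ub-CHOP2 plus 25nM reporter substrate to USP2 core (10nM) pretreated 30min with compound. Data normalized to NEM full inhibition; concentration-response curves fitted.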

[17] = target: DNA polymerase III PolC-type (Bacillus subtilis (strain 168)) (UniProt P13267); test: qHTS Validation Assay for the Inhibitors of DNA Replication in Gram-Positive Bacteria (AID 485295); also: potency is read from the fitted curve at half-maximal effect
DNA polymerase III PolC-type (Bacillus subtilis (strain 168)), sequence (P13267 whole entry, looked up): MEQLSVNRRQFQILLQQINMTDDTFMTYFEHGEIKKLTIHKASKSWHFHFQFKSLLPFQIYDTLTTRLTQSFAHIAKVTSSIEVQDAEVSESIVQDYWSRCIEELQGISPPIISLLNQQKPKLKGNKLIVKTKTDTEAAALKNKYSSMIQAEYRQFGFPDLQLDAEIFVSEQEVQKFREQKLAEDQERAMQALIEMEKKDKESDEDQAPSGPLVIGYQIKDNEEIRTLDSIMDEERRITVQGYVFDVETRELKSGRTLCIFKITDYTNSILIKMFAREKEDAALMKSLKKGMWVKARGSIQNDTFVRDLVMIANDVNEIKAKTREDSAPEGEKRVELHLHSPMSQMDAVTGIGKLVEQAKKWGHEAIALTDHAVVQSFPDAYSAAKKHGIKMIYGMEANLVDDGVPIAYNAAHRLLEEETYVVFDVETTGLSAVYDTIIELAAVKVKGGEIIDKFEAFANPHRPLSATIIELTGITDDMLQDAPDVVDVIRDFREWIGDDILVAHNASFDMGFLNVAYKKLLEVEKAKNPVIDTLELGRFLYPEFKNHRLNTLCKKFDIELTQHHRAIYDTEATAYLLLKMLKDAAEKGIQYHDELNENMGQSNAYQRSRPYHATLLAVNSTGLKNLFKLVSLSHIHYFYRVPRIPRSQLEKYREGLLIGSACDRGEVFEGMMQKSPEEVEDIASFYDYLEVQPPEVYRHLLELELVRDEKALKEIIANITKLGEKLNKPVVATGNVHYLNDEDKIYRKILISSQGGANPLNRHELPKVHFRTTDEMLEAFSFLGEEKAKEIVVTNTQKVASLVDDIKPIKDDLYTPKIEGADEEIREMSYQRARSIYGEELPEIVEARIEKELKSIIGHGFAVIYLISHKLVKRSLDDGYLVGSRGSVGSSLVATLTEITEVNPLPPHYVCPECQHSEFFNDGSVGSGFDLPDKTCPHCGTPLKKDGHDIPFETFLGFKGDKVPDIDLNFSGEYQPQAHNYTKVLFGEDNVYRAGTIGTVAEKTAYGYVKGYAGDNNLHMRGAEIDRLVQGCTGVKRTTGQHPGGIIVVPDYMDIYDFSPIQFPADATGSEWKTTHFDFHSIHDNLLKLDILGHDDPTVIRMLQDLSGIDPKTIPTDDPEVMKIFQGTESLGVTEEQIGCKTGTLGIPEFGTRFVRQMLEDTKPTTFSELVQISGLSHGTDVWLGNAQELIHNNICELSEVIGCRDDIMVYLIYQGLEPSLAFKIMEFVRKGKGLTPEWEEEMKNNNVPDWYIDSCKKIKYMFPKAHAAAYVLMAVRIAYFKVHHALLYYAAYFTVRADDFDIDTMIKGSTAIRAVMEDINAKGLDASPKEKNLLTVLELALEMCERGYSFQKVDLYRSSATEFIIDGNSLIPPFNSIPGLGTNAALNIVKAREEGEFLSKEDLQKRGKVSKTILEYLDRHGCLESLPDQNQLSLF
Procedure, shortened: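 Double-stranded DNA product detected by PicoGreen fluorescence after EDTA quench. Compound incubated with B. subtilis holoenzyme (PolC, beta subunit, SSB, primase) before substrate addition; primed replication of M13Gori with dNTPs and NTPs at room temperature; DMSO defines 0% inhibition.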

[18] = target: Ubiquitin carboxyl-terminal hydrolase 1 (Homo sapiens) (UniProt O94782); test: Inhibitors of USP1/UAF1: Pilot qHTS (AID 504865); also: potency is read from the fitted curve at half-maximal effect; nearly all actives have a fitted effect of over 35% in size
Ubiquitin carboxyl-terminal hydrolase 1 (Homo sapiens), sequence (O94782 whole entry, looked up): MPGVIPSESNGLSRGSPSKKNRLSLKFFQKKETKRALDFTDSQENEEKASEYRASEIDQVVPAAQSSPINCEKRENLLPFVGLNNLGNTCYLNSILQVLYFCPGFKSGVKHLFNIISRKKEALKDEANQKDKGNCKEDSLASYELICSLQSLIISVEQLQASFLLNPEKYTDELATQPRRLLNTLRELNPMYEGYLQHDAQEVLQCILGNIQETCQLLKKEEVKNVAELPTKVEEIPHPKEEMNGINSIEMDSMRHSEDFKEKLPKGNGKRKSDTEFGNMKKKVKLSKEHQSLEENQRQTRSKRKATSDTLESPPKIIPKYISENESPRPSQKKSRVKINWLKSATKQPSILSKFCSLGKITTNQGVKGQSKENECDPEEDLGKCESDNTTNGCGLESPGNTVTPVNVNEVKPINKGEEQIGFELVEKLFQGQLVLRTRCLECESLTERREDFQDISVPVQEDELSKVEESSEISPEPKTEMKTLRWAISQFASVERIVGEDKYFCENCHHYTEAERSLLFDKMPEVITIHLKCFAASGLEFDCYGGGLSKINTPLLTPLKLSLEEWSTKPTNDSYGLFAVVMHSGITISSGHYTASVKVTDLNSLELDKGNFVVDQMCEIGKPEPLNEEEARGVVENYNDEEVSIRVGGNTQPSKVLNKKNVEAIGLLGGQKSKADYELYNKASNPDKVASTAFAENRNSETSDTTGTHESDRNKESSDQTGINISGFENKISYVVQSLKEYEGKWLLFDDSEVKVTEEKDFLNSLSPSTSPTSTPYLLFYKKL
Procedure, shortened: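 Deubiquitinase activity followed as kinetic rhodamine fluorescence release from 150 nM Ub-Rho. 1 nM USP1/UAF1 with compound, after 15 min room-temperature preincubation, in HEPES pH 7.8 buffer containing TCEP, EDTA, BSA and Tween-20.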

[19] = HTS Assay for Allosteric Antagonists of the Human D2 Dopamine Receptor: Hit Validation in HTRF (AID 624455);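 also: stable D1 dopamine receptor cell line scored for blocking the D1 response; % is scaled to controls: 0 for no effect and ±100 for the full control effect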
Procedure, shortened: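 Validation of hits used D1 receptor stably expressed in cells with HTRF detection of response inhibition; origin screen measured calcium flux following EC80 dopamine in a force-coupled, inducible Hek293 Trex D2 cell line.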

CN[C@H](CC(C)C)C(=O)N[C@H]1C(=O)N[C@@H](CC(N)=O)C(=O)N[C@@H]2C(=O)N[C@H]3C(=O)N[C@H](C(=O)N[C@H](C(=O)O)c4cc(O)cc(O)c4-c4cc3ccc4O)[C@H](O)c3ccc(c(Cl)c3)Oc3cc2cc(c3O[C@@H]2O[C@H](CO)[C@@H](O)[C@H](O)[C@@H]2O[C@H]2C[C@](C)(N)[C@H](O)[C@H](C)O2)Oc2ccc(cc2Cl)[C@H]1O
150%: parasite growth, % of control (lower = inhibition) [4]
704%: growth, % of control [5]
inactive: Potency [1] | outcome [2] | Potency [6] | Potency [7] | Potency [8] | Potency [9]
104%: parasite growth remaining, % of DMSO control (lower = more inhibition) [3]

C[C@@H](NC(=O)/C(C#N)=C/c1ccc(O)c(O)c1)c1ccccc1
inactive: outcome [10] | outcome [11] | Potency [12] | Potency [6] | Potency [7] | Potency [8] | Potency [9]

Nc1c(S(=O)(=O)O)cc(Nc2ccc(Nc3nc(Cl)nc(Nc4ccc(S(=O)(=O)O)cc4)n3)c(S(=O)(=O)O)c2)c2c1C(=O)c1ccccc1C2=O
inactive: outcome [11] | Potency [12] | outcome [2] | Potency [6] | Potency [7] | Potency [8] | Potency [9]

O=C(O)c1cc2cc(Cc3cccnc3)ccc2o1
inactive: outcome [10] | outcome [11] | Potency [12] | Potency [6] | Potency [7] | Potency [8] | Potency [9]

CC[C@H](NC(=O)c1c(C)c(-c2ccccc2)nc2ccccc12)c1ccccc1
inactive: outcome [10] | outcome [11] | Potency [12] | Potency [6] | Potency [7] | Potency [8] | Potency [9]

COc1ccccc1N1CCN(CCN(C(=O)c2ccc(F)cc2)c2ccccn2)CC1
inactive: outcome [11] | Potency [12] | outcome [2] | Potency [6] | Potency [7] | Potency [8] | Potency [9]

O=c1[nH]c2ccccc2c2ccccc12
inactive: outcome [11] | Potency [12] | outcome [2] | Potency [6] | Potency [7] | Potency [8] | Potency [9]

OC[C@H]1O[C@@H](n2cnc3cncnc32)[C@H](O)[C@@H]1O
inactive: Potency [13] | Potency [12] | Potency [6] | Potency [7] | Potency [8] | Potency [9]

C=CC(=O)c1ccc(CCCCCC)cc1
inactive: outcome [2] | Potency [6] | Potency [7] | Potency [8] | Potency [9]

Oc1cc2c(cc1O)CN(C(=S)NCCc1ccc(Cl)cc1)CCC2
inactive: outcome [11] | Potency [12] | outcome [2] | Potency [6] | Potency [7] | Potency [8] | Potency [9]

N#C/C(=C\c1ccc(O)c(O)c1)C(=O)NCCCc1ccccc1
inactive: outcome [11] | Potency [12] | Potency [6] | Potency [7] | Potency [8] | Potency [9]

O=C(O)c1cc2cc(F)ccc2[nH]1
inactive: outcome [10] | outcome [11] | Potency [12] | Potency [6] | Potency [7] | Potency [8] | Potency [9]

O=C(O)CC1CC(c2ccccc2)=NO1 (centres undefined)
inactive: Potency [1] | Potency [14] | Potency [6] | Potency [7] | Potency [8] | Potency [9]

Cc1cc(Cn2cnc3c2C[C@@H](C(=O)O)N(C(=O)C(c2ccccc2)c2ccccc2)C3)ccc1N
inactive: outcome [2] | Potency [6] | Potency [7] | Potency [8] | Potency [9]

CCCCCCCCCCCCCCSCC(=O)O
inactive: outcome [10] | Potency [12] | activation [15] 0.99% | Potency [6] | Potency [7] | Potency [8] | Potency [9]

N.N.N.N.N.N.N.N.N.N.N.N.N.N.O.O.[Ru+4].[Ru+5].[Ru+5]
inactive: outcome [2] | outcome [19] | Potency [6] | Potency [7] | Potency [8] | Potency [9]
active: Potency [16] 14.7 µM | Potency [17] 16.8 µM | Potency [18] 44.7 µM | Potency [14] 12 µM

Cc1cc2c(cc1Cl)N(C(=O)Nc1ccnc3ccccc13)CC2
inactive: outcome [10] | outcome [11] | Potency [12] | Potency [6] | Potency [7] | Potency [8] | Potency [9]

COc1cc(CNC(=O)CCCCCCC(C)C)ccc1O
inactive: outcome [10] | outcome [11] | Potency [12] | Potency [6] | Potency [7] | Potency [8] | Potency [9]
